Source: PubChem BioAssay
Unmarked numbers belong to inactive results. Active and inactive are the calls of the source.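 How the source made its calls: active means thallium flux through the channel raised or lowered by more than 3 SD from vehicle-only wells, actives on both sides; inactive means the rest.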

How the values were obtained:
Assay in all cases: modulators of BK channel variants, profiling panel, selectivity assay, cell-based, U2OS BacMam, thallium flux, beta subunits (AID 1259406);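 further: initial slope of Thallos dye fluorescence rise after thallium is added; log ratio against the mean of 0.3% DMSO vehicle wells on the same plate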
F380Y = settings: at 30 µM
F380Y/beta1 = settings: at 30 µM
F380Y/beta2Delta = settings: at 30 µM
F380Y/beta4 = settings: at 30 µM
[1] = molecular target: Calcium-activated potassium channel subunit alpha-1 (Homo sapiens) + Leucine-rich repeat-containing protein 26 (Homo sapiens) (UniProt Q12791+Q2I0M4); settings: F380Y/Slo1WT/gamma1, at 30 µM
Calcium-activated potassium channel subunit alpha-1 (Homo sapiens) + Leucine-rich repeat-containing protein 26 (Homo sapiens), sequence (Q2I0M4 whole entry, looked up, one chain of several): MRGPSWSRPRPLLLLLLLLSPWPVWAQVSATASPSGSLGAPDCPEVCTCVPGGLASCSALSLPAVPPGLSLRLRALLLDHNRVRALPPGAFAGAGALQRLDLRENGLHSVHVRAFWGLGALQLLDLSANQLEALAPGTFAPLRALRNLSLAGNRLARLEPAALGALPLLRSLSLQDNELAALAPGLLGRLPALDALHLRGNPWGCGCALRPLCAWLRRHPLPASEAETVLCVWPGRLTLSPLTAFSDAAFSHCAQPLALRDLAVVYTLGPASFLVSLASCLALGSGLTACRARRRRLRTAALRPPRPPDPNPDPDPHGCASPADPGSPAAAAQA

R275C = settings: at 30 µM
R275C/beta1 = settings: at 30 µM
R275C/beta2Delta = settings: at 30 µM
R275C/beta4 = settings: at 30 µM
R275C/Slo1WT/beta2 = settings: at 30 µM

Row | SMILES | log fold change Tl+ flux (F380Y) | log fold change Tl+ flux (F380Y/beta1) | log fold change Tl+ flux (F380Y/beta2Delta) | log fold change Tl+ flux (F380Y/beta4) | log fold change Tl+ flux [1] | log fold change Tl+ flux (R275C) | log fold change Tl+ flux (R275C/beta1) | log fold change Tl+ flux (R275C/beta2Delta) | log fold change Tl+ flux (R275C/beta4) | log fold change Tl+ flux (R275C/Slo1WT/beta2)
1 | Cc1cc(C)c(C(=O)O)c(CC(C)(C)C(=O)O)c1 | 0.000395 | 0.016 | -0.00135 | -0.0155 | 0.0359 | 0.0232 | -0.00597 | 0.00899 | -0.0125 | 0.0267
2 | N#Cc1cc(-c2ccccc2)oc1NC(=O)c1cccs1 | -0.0586 | 0.0261 | 0.0131 | 0.0109 | 0.0363 | 0.00241 | -0.0262 | 0.0138 | -0.00555 | 0.0278
3 | O=C(OCCSc1sccc1[N+](=O)[O-])c1ccc(Cl)cc1 | -0.00334 | -0.009 | 0.0128 | -0.0285 | -0.0095 | 0.0114 | -0.0166 | 0.0149 | -0.01 | 0.0278
4 | NC(C=Cc1cc(C(F)(F)F)cc(C(F)(F)F)c1)=NOC(=O)c1c(F)cccc1F | -0.0565 | 0.0127 | -0.0278 | -0.0864 | -0.0341 | -0.0159 | -0.0569 | -0.0168 | 0.0381 | 0.0436
5 | CC(=O)c1sc(SCc2ccc(Cl)cc2)c2c1CC(C)(C)CC2=O | -0.0184 | 0.0319 | 0.0184 | -0.123 (active) | -0.0796 | 0.014 | -0.034 | -0.0422 | 0.00684 | 0.00246
6 | O=C(Nc1ccc(OC(F)(F)F)cc1)Nc1cc(C(F)(F)F)ccc1N1CCOCC1 | 0.0283 | -0.00979 | 0.0491 | -0.00808 | 0.0378 | 0.022 | 0.0354 | -0.0143 | -0.0232 | -0.0238
7 | CN1CCN(S(=O)(=O)c2ccc(CNC(=O)c3ccccc3)s2)CC1 | -0.0286 | -0.0353 | -0.0627 | -0.0096 | -0.0465 | 0.0435 | 0.0151 | -0.00195 | 0.00386 | -0.0258
8 | Cn1ncc2ccccc2c1=O | 0.0178 | 0.0239 | 0.0287 | 0.0126 | -0.0763 | -0.0283 | -0.0396 | 0.0689 | -0.014 | 0.00701
9 | Cc1nc(-c2ccc(C(F)(F)F)cc2)sc1CO | 0.0603 | 0.197 (active) | 0.0517 | 0.104 (active) | 0.156 (active) | 0.0174 | 0.0853 | 0.0843 (active) | 0.0953 (active) | 0.00529
10 | O=C(Nc1ccc(OC(F)(F)F)cc1)OC1CN(C(c2ccccc2)c2ccccc2)C1 | -0.0399 | -0.0331 | -0.0434 | -0.154 (active) | -0.134 (active) | -0.0449 | 0.0012 | -0.0123 | 0.0956 (active) | -0.0244
11 | CCOC(=O)c1cc(CC)sc1NC(=O)C(Cl)(Cl)Cl | -0.00144 | 0.0314 | -0.028 | 0.0374 | 0.0144 | -0.0151 | -0.066 | 0.0214 | -0.00727 | -0.00449
12 | Cc1ccc(S(=O)(=O)c2ncsc2SCc2ccc(Cl)cc2Cl)cc1 | 0.0356 | -0.0176 | 0.0366 | -0.0184 | 0.00897 | -0.00241 | 0.0419 | -0.0166 | -0.0112 | -0.00155
13 | O=C1NC2CC2N1C(=O)OCc1ccccc1 (stereo not given) | 0.0285 | -0.00537 | 0.0281 | 0.054 | -0.0415 | 0.00866 | 0.00489 | 0.0219 | -0.029 | -0.0313
14 | O=S(=O)(Cc1nc(C=Cc2cc(C(F)(F)F)cc(C(F)(F)F)c2)no1)c1ccc(Cl)cc1 | -0.0307 | 0.0685 | 0.000486 | -0.0134 | 0.00425 | 0.0144 | 0.0543 | 0.0281 | -0.0177 | 0.00318
15 | O=C(Nc1ccc(-n2ccc(C(F)(F)F)n2)cc1)C1=Cc2cc(Cl)ccc2OC1 | 0.0274 | -0.019 | 0.0253 | -0.0159 | -0.106 | -0.0271 | -0.0315 | 0.035 | -0.0139 | -0.0341
16 | CC1(C)CC(=O)C=C(NCCCCCCCCNC2=CC(=O)CC(C)(C)C2)C1 | 0.000907 | 0.0262 | 0.0043 | 0.0246 | -0.0867 | -0.0564 | -0.0828 | -0.0562 | -0.0723 | -0.149 (active)
17 | C=CCNC(SC)=C(C#N)C(N)=O | -0.000365 | -0.02 | 0.0377 | -0.0612 | 0.0338 | -0.0174 | -0.038 | 0.00669 | -0.0131 | -0.00229
18 | Cc1noc(C)c1C(=O)Sc1nccc(C(F)(F)F)n1 | -0.0193 | 0.00713 | -0.00114 | 0.0508 | -0.00072 | 0.00122 | 0.0433 | -0.013 | 0.0297 | -0.0512
19 | NC1(C(=O)O)CCSCC1 | -0.0475 | 0.00895 | -0.0146 | 0.00194 | -0.0223 | -0.0154 | -0.0495 | 0.0435 | -0.00913 | -0.00295
20 | CN1c2ccccc2C(C)(C)C12C=Cc1cc(Br)cc([N+](=O)[O-])c1O2 (stereo not given) | 0.0436 | 0.162 (active) | 0.0613 | 0.00641 | 0.0283 | 0.00244 | 0.132 (active) | 0.0868 (active) | 0.0424 | -0.0665
21 | O=C(Nc1ccccc1)OCc1cc(-c2ccccc2)c(C(F)(F)F)s1 | -0.0321 | -0.0201 | -0.0141 | -0.21 (active) | -0.173 (active) | -0.0877 (active) | -0.141 (active) | 0.0124 | -0.0566 | -0.0586
22 | Cc1noc(C=Cc2sccc2C2OCCO2)c1[N+](=O)[O-] | 0.00373 | 0.00792 | -0.0403 | -0.0687 | -0.0936 | 0.00445 | -0.0604 | -0.0701 | -0.00776 | -0.000775
23 | CC(C)c1ccc(NC(=S)NC2CC3CC2C2C=CCC32)cc1 (stereo not given) | 0.00954 | -0.00688 | -0.0661 | -0.422 (active) | -0.206 (active) | -0.205 (active) | -0.152 (active) | -0.109 (active) | -0.11 (active) | -0.0657
24 | O=C(Cn1nnc(N2CCCC2)n1)NN=Cc1ccc(Cl)cc1 | -0.0338 | -0.0165 | -0.0415 | 0.0509 | -0.0411 | 0.0738 | 0.012 | -0.0395 | 0.0185 | -0.00152
25 | NC(=NNC(=O)c1cccnc1)c1ccncc1 | 0.0309 | -0.00892 | 0.0142 | 0.00925 | -0.00474 | -0.039 | 0.0056 | 0.00736 | 0.00943 | -0.0381
26 | Cn1c(Sc2cnc(=S)[nH]c2-c2ccc(Cl)cc2)nnc1C(F)(F)F | 0.000803 | 0.0224 | 0.000625 | -0.0336 | 0.0434 | -0.0138 | -0.00364 | -0.0183 | 0.0272 | 0.0806
